Assay [1] in a line: qHTS assay to identify small molecule antagonists of the glucocorticoid receptor (GR) signaling pathway - cell viability counter screen (AID 720693). Also: nearly all actives have a fitted effect of over 55% in size. For orientation: In qHTS, concentration-response curves come from the screen itself.
Assay [2] in a line: qHTS assay for identifying genotoxic compounds that show differential cytotoxicity against isogenic chicken DT40 cell lines with known DNA damage response pathways - Rev3 mutant cell line (AID 743014). Also: nearly all actives have a fitted effect of over 55% in size. Also: potency is read from the fitted curve at half-maximal effect.
Assay [3] is described as follows: qHTS assay for identifying genotoxic compounds that show differential cytotoxicity against isogenic chicken DT40 cell lines with known DNA damage response pathways - Rad54/Ku70 mutant cell line (AID 743015). Also: nearly all actives have a fitted effect of over 60% in size. Also: potency is read from the fitted curve at half-maximal effect.
Assay [4] can be described thus: qHTS assay to identify small molecule antagonists of the androgen receptor (AR) signaling pathway - cell viability counter screen (AID 743033; also: nearly all actives have a fitted effect of over 45% in size; also: potency is read from the fitted curve at half-maximal effect).
Assay [5] can be described thus: qHTS assay to identify small molecule antagonists of the androgen receptor (AR) signaling pathway using the MDA cell line - cell viability counter screen (AID 743041; also: nearly all actives have a fitted effect of over 45% in size). The method in brief: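 Viability read by CellTiter-Fluor fluorescence in the same wells as the antagonist screen, added after 15.5 h of a 16 h, 37C exposure. Human breast carcinoma MDA-kb2 AR-luc cells, compounds co-dosed with agonist R1881.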

Assay [6] deals with Androgen receptor (Homo sapiens) (UniProt P10275). Description: qHTS assay to identify small molecule antagonists of the androgen receptor (AR) signaling pathway (AID 743035; active = well fitted inhibition curve with a large enough effect in the signal ratio in the repeat runs, not every such curve was filed as active; the % refers to the signal ratio; also: potency is read from the fitted curve at half-maximal effect). The method in brief: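 Reporter HEK293 cells were exposed to compounds and R1881 overnight (16 h, 37C); beta-lactamase activity was then quantified by FRET fluorescence.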
Sequence of Androgen receptor (Homo sapiens) (P10275 whole entry, looked up): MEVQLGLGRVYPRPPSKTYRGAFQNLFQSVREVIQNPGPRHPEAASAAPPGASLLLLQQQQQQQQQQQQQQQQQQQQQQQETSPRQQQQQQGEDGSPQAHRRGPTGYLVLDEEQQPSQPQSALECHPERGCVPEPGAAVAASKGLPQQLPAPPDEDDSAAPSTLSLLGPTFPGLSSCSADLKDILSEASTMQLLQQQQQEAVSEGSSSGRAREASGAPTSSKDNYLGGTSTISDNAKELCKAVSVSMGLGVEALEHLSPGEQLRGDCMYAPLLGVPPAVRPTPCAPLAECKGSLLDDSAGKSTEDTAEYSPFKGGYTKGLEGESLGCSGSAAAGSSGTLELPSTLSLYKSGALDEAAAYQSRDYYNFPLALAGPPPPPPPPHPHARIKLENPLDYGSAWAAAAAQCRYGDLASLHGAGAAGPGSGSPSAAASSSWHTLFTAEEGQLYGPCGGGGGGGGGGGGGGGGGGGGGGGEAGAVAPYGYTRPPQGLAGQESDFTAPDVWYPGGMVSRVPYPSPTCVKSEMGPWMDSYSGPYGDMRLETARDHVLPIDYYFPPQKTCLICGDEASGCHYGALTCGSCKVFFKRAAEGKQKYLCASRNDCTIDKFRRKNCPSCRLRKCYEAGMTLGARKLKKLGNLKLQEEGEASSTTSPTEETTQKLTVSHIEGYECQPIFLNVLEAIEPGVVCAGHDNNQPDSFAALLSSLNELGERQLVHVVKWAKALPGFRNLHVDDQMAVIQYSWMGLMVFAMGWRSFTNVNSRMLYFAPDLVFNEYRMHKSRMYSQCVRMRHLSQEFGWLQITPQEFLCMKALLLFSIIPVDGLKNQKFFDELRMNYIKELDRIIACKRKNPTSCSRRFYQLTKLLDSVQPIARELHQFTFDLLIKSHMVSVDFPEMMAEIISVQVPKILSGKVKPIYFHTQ
Assay [7] has the same target. The experiment in a line: qHTS assay to identify small molecule agonists of the androgen receptor (AR) signaling pathway (AID 743036; active = well fitted activation curve with a large enough effect in the signal ratio in the repeat runs, with a control signal flat, not every such curve was filed as active; the % refers to the signal ratio). The method in brief:
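AR-UAS-bla HEK293 cells, plated 4 h before dosing, were treated with compound for 16 h at 37C. beta-Lactamase reporter read after 2 h with LiveBLAzer B/G FRET substrate at room temperature.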

The target is the same in assay [8]. The experiment in a line: qHTS assay to identify small molecule agonists of the androgen receptor (AR) signaling pathway using the MDA cell line (AID 743040; also: nearly all actives have a fitted effect of over 20% in size). The method in brief:
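Luciferase agonist assay: 16 h compound exposure at 37C without CO2 in MDA-kb2 AR-luc cells, whose MMTV promoter responds to both AR and GR. Luminescence measured after 30 min room-temperature incubation with ONE-Glo.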

For assay [9] the target is unchanged. The experiment in a line: qHTS assay to identify small molecule antagonists of the androgen receptor (AR) signaling pathway using the MDA cell line (AID 743042; also: nearly all actives have a fitted effect of over 55% in size; also: potency is read from the fitted curve at half-maximal effect). Summed up: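 Antagonist mode: compounds plus R1881 agonist added to MDA-kb2 AR-luc cells, incubated 16 h at 37C. Luciferase reporter luminescence quantified, with multiplexed CellTiter-Fluor readout for cell viability.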

A short description of assay [10]: qHTS assay for identifying genotoxic compounds that show differential cytotoxicity against isogenic chicken DT40 cell lines with known DNA damage response pathways - wild type cell line (AID 743012). Also: nearly all actives have a fitted effect of over 60% in size. Also: potency is read from the fitted curve at half-maximal effect. Summed up: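 Viability of DNA repair-proficient chicken DT40 cells was assessed by CellTiter-Glo luminescence following 40 h compound exposure at 37 C/5% CO2.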

Values joined by “and” are separate entries in the source; they are usually repeats but may differ in a detail not shown here. Equal entries are not always repeated. Inconclusive results are not listed. Where a structure was tested more than once in an assay, its records may differ in their call. Active and inactive are the calls of the source. Unless noted, calls follow the shape of the dose curve; as a rule, active = well fitted curve in the direction sought with a large enough effect in the repeat runs; inconclusive = weak or mixed curves; inactive = no such curve, though single readings can be large; an effect the other way counts as inactive or inconclusive.

Regarding `Oc1ccc2c3c1O[C@H]1[C@@H](O)C=C[C@H]4[C@@H](C2)NCC[C@@]341`, the Potency result in assay [1], in assay [2], in assay [3], in assay [4] and in assay [5] was “inactive” in each case.
Consider `CCN(CC)C1CCCCC1`, for which the Potency result in assay [1], in [2], in assay [4], in [6], in assay [5] and in [9] was “inactive” throughout. Further, the compound was called inactive in assay [7] and in [8].
Regarding `C[C@H](N)C(=O)c1ccccc1`, the Potency result in [10], in [2], in assay [3], in assay [4], in [6] and in assay [5] was “inactive” each time. Also, the Potency result in assay [9] is “inactive”. In addition, the call in assay [7] and in [8] was inactive.
Consider `CC(C)(N)Cc1ccc(Cl)cc1`, for which the Potency result in assay [1], in assay [3], in [4] and in assay [5] was “inactive” in each case.
Turning to `O=C1C2CC=CCC2C(=O)N1SC(Cl)(Cl)Cl` (configuration not stated), the Potency in assay [10] was 473 nM (active) and 6.83 µM (active) and 120 nM (active); in assay [2] it was 531 nM (active) and 683 nM (active) and 107 nM (active); in [3], 596 nM (active) and 2.42 µM (active) and 135 nM (active); in [4], “inactive and 3.41 µM (active)”.
In the case of `CCCCCCCC(=O)Cl`, the Potency result in [1], in assay [3], in assay [4] and in assay [5] was “inactive” throughout.
`CCC1(c2ccccc2)C(=O)N(COC)C(=O)N(COC)C1=O`: the Potency entry in assay [10], in assay [2], in assay [3], in assay [4], in assay [6] and in [5] was “inactive” in each case. Besides, the Potency entry in [9] is “inactive”. Moreover, the compound was classed as inactive in [7] and in [8].
Take `CCN[C@@H](C)Cc1cccc(C(F)(F)F)c1`: the Potency result in [1], in assay [4] and in [5] was “inactive” throughout. The Potency in [3] is 21.3 µM (active).
On to `CCC(=O)OC1(c2ccccc2)CCN(C)CC1`, for which the Potency result in assay [1], in assay [3], in [4] and in assay [5] was “inactive” throughout.
For `CCOC(=O)NC(C)(C)Cc1ccc(Cl)cc1`, the Potency result in assay [1], in [2], in assay [4], in assay [6], in assay [5] and in [9] was “inactive” each time. Further, the compound was called inactive in assay [7] and in [8].
As to `O=C(O)C(F)(F)C(F)(F)C(F)(F)C(F)(F)C(F)(F)C(F)(F)F`, the Potency entry in [1], in assay [2], in [3], in [4] and in assay [5] was “inactive” each time.
For `CCOC(=O)c1ncn2c1CN(C)C(=O)c1c(I)cccc1-2`, the Potency entry in assay [1], in assay [2], in assay [4] and in assay [5] was “inactive” in each case.
In the case of `CCN[C@H](C)Cc1cccc(C(F)(F)F)c1`, the figures for the Potency in [10], in [2] and in [3] were 60.9 µM (active), 30.5 µM (active) and 54.3 µM (active), respectively. The Potency entry in [4] and in assay [5] was “inactive” each time.
On to `COc1cccc([C@@]2(O)CCCC[C@@H]2CN(C)C)c1`, for which the Potency result in assay [1], in assay [3], in assay [4], in assay [6], in [5] and in assay [9] was “inactive” in each case. The result in [7] and in assay [8] was inactive.
`NC1(c2ccccc2)CCCCC1`: the Potency result in assay [1], in assay [4] and in assay [5] was “inactive” each time.
For `COc1ccccc1OC`, the Potency entry in [1], in [3], in assay [4] and in assay [5] was “inactive” throughout.
`NNC(N)=O`: the Potency result in assay [10], in assay [2], in assay [3], in assay [4] and in assay [5] was “inactive” in each case.
Take `CNC(=O)Oc1cc(C)c(N(C)C)c(C)c1`: the Potency result in assay [1], in assay [4] and in assay [5] was “inactive” throughout.
Turning to `CC(C)[C@]12CC(=O)[C@H](C)[C@H]1C2`, the Potency result in [1], in assay [2], in [3], in assay [4] and in assay [5] was “inactive” each time.
In the case of `CCN(CCO)CCO`, the Potency entry in assay [1], in assay [3], in [4] and in [5] was “inactive” throughout.
As to `CN(C)CCc1c[nH]c2cccc(OP(=O)(O)O)c12`, the Potency entry in assay [10], in assay [2], in [3], in [4] and in assay [5] was “inactive” throughout.
Consider `NCCOS(=O)(=O)O`, for which the Potency result in assay [10], in assay [2], in assay [3], in assay [4] and in [5] was “inactive” throughout.
As to `O=S1(=O)OCCO1`, the Potency entry in [10], in assay [2], in assay [3], in [4], in assay [6] and in assay [5] was “inactive” throughout. Also, the Potency entry in [9] was “inactive”. The result in [7] and in [8] was inactive.
Regarding `Cc1ccc2c(c1)C1CN(C)CCC1N2` (configuration not stated), the Potency entry in assay [1], in [3] and in [4] was “inactive” throughout.
Turning to `CCOC1Oc2ccc(OS(C)(=O)=O)cc2C1(C)C` (configuration not stated), in assay [1], the Potency result is “inactive”. Besides, the Potency was 27.1 µM (active) in assay [2], 54 µM (active) in assay [3], 43.3 µM (active) in [6] and 60.6 µM (active) in [9]. For the same compound, the compound was classed as inactive in assay [7] and in assay [8].
On to `CCc1cc(OC)c(C[C@H](C)N)cc1OC`, for which the Potency is 63.7 µM (active) in assay [10], 71.5 µM (active) in [2] and 63.7 µM (active) in [3]. Further, in [4], the Potency result was “inactive”.
Turning to `CCNc1nc(NCC)nc(SC)n1`, the Potency entry in assay [1], in assay [4] and in assay [5] was “inactive” in each case.
On to `[O-][Br+2]([O-])O`, for which the Potency result in [1], in [3], in [4] and in assay [9] was “inactive” in each case. Moreover, in assay [8], the call was inactive.
In the case of `CCC(=O)c1ccc(Cl)cc1`, the Potency entry in assay [10], in assay [2], in assay [3], in assay [4] and in assay [5] was “inactive” throughout.
As to `NCC1(CC(=O)O)CCCCC1`, the Potency result in assay [1], in [3] and in [5] was “inactive” throughout.
With `CCCC[N+](=O)[O-]`, the Potency entry in assay [1], in assay [3], in assay [4] and in assay [5] was “inactive” each time.
On to `C=C(C)[C@H]1CN[C@H](C(=O)O)[C@H]1CC(=O)O`, for which the Potency entry in assay [1], in [4] and in [5] was “inactive” each time.
In the case of `OP(O)c1ccccc1`, the Potency result in [10], in assay [2], in assay [3], in [4], in assay [6] and in [5] was “inactive” each time. Further, in assay [9], the Potency result is “inactive”. Also, the call in [7] and in [8] was inactive.
On to `C[C@@H](N)[C@@H](O)c1ccccc1`, for which the Potency entry in assay [1], in [4] and in assay [5] was “inactive” throughout.
As to `ClCCCCCCCl`, the Potency entry in [1], in assay [2], in assay [3], in assay [4] and in assay [5] was “inactive” throughout.
For `C[N+]1(C)CCCCC1`, the Potency entry in [10], in assay [2], in assay [3], in assay [4], in assay [6] and in [5] was “inactive” each time. Also, in assay [9], the Potency result was “inactive”. The compound was classed as inactive in assay [7] and in [8].

The values are drawn from PubChem BioAssay (Tox21).
